High-throughput results as filed in PubChem.
Sampled rows, rich in hits. Any-hit rate of the full collection: about 7.3%.
ELG1 genotox = inducers of genotoxicity in HEK293T ELG1-luciferase cells; HEK293T ELG1-luciferase reporter, luminescence, 16 h; Potency, µM (series often up to 46 µM), inactives show at the top dose activity change, positive = activation, hits mostly activators; hit rate 1.3% among 330,000; AID 504466; further: % of control where 0% means no effect; nearly all actives have a fitted effect of over 60% in size
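HEK293T cells expressing luciferase-tagged ELG1 were exposed to compound or DMSO vehicle for 16 hr at 37 °C and 5% CO2. Luciferase activity was then measured with ONE-Glo after 30 min at room temperature.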
SMN2 splice enh = enhancers of SMN2 splice variant expression; HEK293 SMN2-luciferase splicing reporter, luminescence, 30-36 h; Potency, µM (top dose mostly 46.1 µM), without a hit: at the highest dose activity change, positive = activation, actives largely listed as activators; hit rate 2.8% among 210,000; AID 1458; further: % of control where 0% means no effect; nearly all actives have a fitted effect of over 55% in size
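HEK293 cells carry an SMN2 […]–luciferase reporter in which exon 7 inclusion puts luciferase in frame. Cells were plated 10-12 h before compound addition, then incubated 30-36 h at 37C. ONE-Glo luminescence was read; sodium butyrate at 4.5 mM final served as control.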
KinaseGlo FLuc = counter-screen: inhibitors of Kinase-Glo firefly luciferase | Q27757 | Kinase-Glo luciferase, ATP luminescence, 8 min | Potency, µM (top dose mostly 38.3 µM), for inactives: at the top dose activity change, negative = inhibition, most hits filed as inhibitors | hit rate 0.28% among 200,000; further: on the % scale 0 is the no-effect control and ±100 the full control effect; nearly all actives have a fitted effect of over 60% in size
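Inhibition of Kinase-Glo luciferase light generation was assessed at 10 uM ATP in pH 7.2 imidazole buffer, with luminescence measured after eight minutes at ambient temperature.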
FLuc counter = firefly luciferase modulation, counter-screen for miR-21 project | hit rate 6.9% among 360,000 | purified FLuc, Km substrates, luminescence inhibition | Potency, µM (top dose mostly 57.5 µM), for the others: at the top dose activity change, negative = inhibition, hits mostly inhibitors | P08659;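 further: plate controls were vehicle for no effect and reference inhibitor for full effect; nearly all actives have a fitted effect of over 55% in size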
Target sequence (P08659 whole entry, looked up): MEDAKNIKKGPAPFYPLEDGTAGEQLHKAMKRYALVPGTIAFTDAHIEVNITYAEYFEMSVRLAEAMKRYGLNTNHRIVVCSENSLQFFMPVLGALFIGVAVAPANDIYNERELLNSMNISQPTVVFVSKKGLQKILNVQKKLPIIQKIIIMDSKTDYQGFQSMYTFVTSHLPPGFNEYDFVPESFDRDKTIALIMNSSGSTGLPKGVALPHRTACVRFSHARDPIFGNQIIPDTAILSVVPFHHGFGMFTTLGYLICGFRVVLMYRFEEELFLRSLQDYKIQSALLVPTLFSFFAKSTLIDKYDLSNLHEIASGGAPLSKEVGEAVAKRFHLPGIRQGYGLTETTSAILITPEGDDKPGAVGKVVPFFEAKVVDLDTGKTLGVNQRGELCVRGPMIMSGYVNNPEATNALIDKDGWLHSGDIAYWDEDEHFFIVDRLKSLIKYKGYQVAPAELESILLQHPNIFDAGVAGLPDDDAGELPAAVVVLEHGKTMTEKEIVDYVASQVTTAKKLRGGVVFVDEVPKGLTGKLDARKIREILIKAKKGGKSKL
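Purified P. pyralis luciferase, 10 nM final, with Km-level 10 uM D-luciferin and 10 uM ATP in 50 mM Tris acetate pH 7.5, 10 mM Mg acetate, 0.01% Tween-20, 0.05% BSA; 6-point qHTS titration about 60 µM downward; luminescence read.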
NPC1 prom act = activates the NPC1 promoter; Huh7 NPC1 promoter luciferase reporter, 24 h; Potency, µM (doses to about 9.22 µM), inactives show at the top dose activation, hits mostly activators; AID 485313; hit rate 2.4% among 320,000; further: % of control where 0% means no effect; nearly all actives have a fitted effect of over 60% in size
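Luminescence read-out of NPC1 promoter-driven luciferase in stably transfected Huh7 cells; compounds delivered in DMSO and left 24 h at 37C, 5% CO2, qHTS titration format.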
Rab9 promoter act = activators of Rab9 promoter; hit rate 2.8% among 320,000; Potency, µM (doses to about 9.22 µM), for inactives: at the highest dose activation, negative = inhibition, hits mostly activators; AID 485297; Huh7 Rab9 promoter-luciferase reporter, luminescence, 24 h; further: % of control where 0% means no effect; nearly all actives have a fitted effect of over 60% in size
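Luminescence from Amplite-detected luciferase (10 minutes, ambient) reports Rab9 promoter activation. Before that, stable Rab9-luciferase Huh7 cells (1500/well, reduced-serum OP-MEM I plus 10% FBS) were exposed to compound for 24 hours at 37C.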
The depositor's hits bear a star; ? = inconclusive; . = no result given. The call rests on the fitted dose curve; in most records, active means well fitted curve in the direction sought with a large enough effect; inconclusive means small, poorly fitted or top-dose-only effect, or another doubt; inactive means no such curve, though single readings can be large; an effect the other way counts as inactive or inconclusive. Potency means the concentration at half of the fitted maximal effect.

SMILES | ELG1 genotox | SMN2 splice enh | KinaseGlo FLuc | FLuc counter | NPC1 prom act | Rab9 promoter act
COc1ccc(C2c3c(ccc4ccccc34)Oc3ncn4nc(Cc5ccccc5)nc4c32)cc1OC (stereo not drawn) | 4% | 2% | 0% | 1% | -11% | -3%
COc1cc(/C=N/n2c(-c3ccc4c(c3)NC(=O)CO4)csc2=Nc2cccc(C)c2)ccc1O | -12% | -12% | 2% | ? | -2% | -3%
Cc1nnc(NC(=O)c2ccc3ccccc3c2)o1 | 2% | -13% | -4% | 24µM* | 4% | 11%
Cc1csc(NC(=S)NC(=O)c2ccccc2)n1 | 21µM* | . | . | 13µM* | ? | ?
C=CCn1c2ccccc2c2nnc(SCC(=O)NC(C(=O)OC)C(C)C)nc21 (stereo not drawn) | 3% | -18% | -2% | -4% | 2% | -1%
O=C(/C=C/c1ccc(OC(F)F)cc1)Nc1cccc(S(=O)(=O)NC2=NCCCCC2)c1 | -14% | . | . | 1.3µM* | 2% | 10%
O=C(Nc1ccc(OCC(=O)N2CCOCC2)cc1)c1ccccc1F | 20% | . | . | 4.8µM* | 22% | 27%
CS(=O)(=O)c1ccc(C(=O)Nc2ccc(N3CCCCC3)cc2)c(Cl)c1 | 15% | 4% | -2% | -6% | -4% | -3%
Cc1csc(NC(=O)c2ccc3nc[nH]c3c2)n1 | 11% | . | . | 4.3µM* | ? | 0.5µM*
CC(=O)N1CCN(c2csc3ccc(Br)cc3c2=O)CC1 | . | . | . | 15µM* | . | .
CCOC(=O)c1sc(NC(=O)c2ccc(C)o2)nc1C | 5.8µM* | 13µM* | ? | 6µM* | -23% | -30%
O=C(c1ccco1)n1nc(-c2ccccc2)nc1NCc1ccc(Cl)cc1 | . | -3% | . | 0% | . | .
CCCN1C(=O)S/C(=C/c2ccc(N3CCOCC3)o2)C1=O | ? | . | . | ? | 25% | ?
CCCNc1cc(=O)n(C)c(=O)n1C | -2% | 3% | -2% | 7% | 0% | 1%
CCOC(=O)C1=C(c2ccccc2)NC(N)=NC1c1ccc(OCc2ccc(Cl)cc2)c(OC)c1 (stereo not drawn) | -5% | . | . | 13µM* | 1% | 2%
COc1cc(-c2nnn(CC(=O)NC3CCS(=O)(=O)C3)n2)ccc1OCc1ccccc1 (stereo not drawn) | ? | ? | 0% | 12µM* | ? | 18%
CCn1cnc2sc(C(=O)Nc3ccc4c(c3)OCO4)c(C)c2c1=O | 8.9µM* | 13µM* | -7% | 11µM* | ? | 2.8µM*
COc1ccccc1C(c1nnnn1Cc1ccccc1)N1CCC(C(N)=O)CC1 (stereo not drawn) | 0% | -49% | -3% | 1% | -2% | -3%
O=C(OCc1cc(=O)n2cc(Br)ccc2n1)C1COc2ccccc2O1 (stereo not drawn) | 2% | 3% | -3% | 0% | 0% | -2%
CC(C)CSC1=NSC2=NC(=O)/C(=C\c3cccs3)C(=N)N12 | -1% | ? | 0% | ? | 25% | 12%
O=C(COC(=O)c1n[nH]c2ccccc12)NC(=O)NC12CC3CC(CC(C3)C1)C2 | -2% | -19% | -1% | -1% | -3% | 6%
Cc1csc(=O)n1CC(=O)OCc1cccc2ccccc12 | ? | -1% | 1% | 15µM* | 18% | 25%
CCc1c(C#N)c(SCCC(=O)Nc2ccc(C)cc2)nc2c1C(=O)CC(C)(C)C2 | -8% | ? | -3% | 7% | -4% | 0%
Cc1ccc(/C=N/Nc2nnc(Cc3ccccc3)c(=O)[nH]2)o1 | 3% | 5% | -3% | 1% | -4% | -4%
O=C(C1COc2ccccc2O1)N1CCc2ccccc21 (stereo not drawn) | ? | 11% | -3% | 21µM* | 3.5µM* | 3.5µM*
SMILES | ELG1 genotox | SMN2 splice enh | KinaseGlo FLuc | FLuc counter | NPC1 prom act | Rab9 promoter act
COc1ccc(-c2csc(N)n2)cc1 | ? | 14µM* | -3% | 15µM* | ? | ?
C/C=C/C=C\C(=O)Nc1cccc(C2=NOC3(C2)C[C@@H](C(N)=O)N(C(=O)c2cc([N+](=O)[O-])cc([N+](=O)[O-])c2C)C3)c1 (stereo partly drawn) | 2% | . | . | 7.6µM* | -2% | -1%
COc1ccc(/C=N/NC(=O)c2nc(-c3ccccc3)cc(-c3ccccc3)n2)cc1 | 1% | -32% | -2% | 2.7µM* | 1% | 3%
COc1cc(/C=N/NC(=O)c2cc(-c3ccco3)nc3ccccc23)cc(OC)c1O | -5% | . | . | 12µM* | -6% | -2%
CCN(CC)C(=O)c1cc(-c2ccc(Cl)cc2)on1 | . | 10µM* | . | 13µM* | . | .
O=C(N/N=C/c1cc(O)ccc1[N+](=O)[O-])c1ccc2c(c1)OCCO2 | ? | . | . | 0.6µM* | ? | 2µM*
CCC(C)(C)NC(=O)Cc1ccc(OC)c(OC)c1 | 3% | -4% | -3% | 1% | -2% | -1%
COc1ccc(S(=O)(=O)N2CCC(C(=O)NC3CC3)CC2)cc1OC | 5% | . | . | 1% | 3% | 2%
CCn1cc(/C=C(\NC(=O)c2ccc(OC)c(OC)c2)C(=O)NCCN2CCOCC2)c2ccccc21 | -1% | . | . | 3% | -1% | ?
COc1cccc(OC)c1C(=O)NCCc1csc(-c2ccc(Cl)cc2)n1 | . | . | . | -4% | . | .
CC(=O)c1ccc(NC(=O)c2cccc(N3C(=O)c4ccccc4C3=O)c2)cc1 | 7% | . | . | 3% | 4% | 11%
Cc1cc(NC(=O)c2cccc(F)c2)ncc1NC(=O)c1ccco1 | 3.7µM* | 14µM* | ? | 11µM* | 1.3µM* | 2µM*
O=C(Nc1ccc2c3c(cccc13)CC2)c1ccc(Br)o1 | ? | 2% | -7% | 19µM* | 19% | 29%
O=C(Nc1ccc(Br)cn1)c1cccc(-c2cc3ccccc3oc2=O)c1 | ? | 11µM* | -1% | 12µM* | 1.8µM* | 4µM*
CC1(C(=O)O)CCC(C(=O)Nc2ccc(OC(F)(F)Cl)cc2)C1(C)C (stereo not drawn) | 3% | . | . | 2% | 0% | -4%
O=C(N/N=C/c1cc(Cl)ccc1O)c1ccc(Br)cc1 | 14% | -99% | -2% | ? | -16% | -32%
COCCN=c1scc(-c2ccc3c(c2)NC(=O)CO3)n1/N=C(\C)c1ccc(O)cc1 | -13% | . | . | 0% | 0% | -7%
Cc1noc(/C=C/c2ccccn2)c1[N+](=O)[O-] | -32% | . | . | ? | -29% | -16%
Cn1c(SCc2ccccc2Cl)nc2ccccc21 | 5.8µM* | 111% | -26% | 6µM* | 2.5µM* | ?
CCCc1c(C)c2ccc(OCC(C)=O)cc2oc1=O | ? | 23% | -7% | ? | ? | ?
O=c1c2cc(NC(=S)NCc3cccnc3)ccc2nc2n1CCCCC2 | 13% | -16% | -3% | ? | 13% | 29%
COC(=O)c1sccc1-c1ccc(C(=O)Nc2cccnc2)o1 | 16% | 18µM* | -13% | 8.5µM* | 2.2µM* | 3.5µM*
